Data published in PubChem BioAssay.
For some assays here: Measured potencies and affinities stand elsewhere. Activity calls are given as the source filed them.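 How the source made its calls, unless noted: active means fluorescence ratio normalized to control raised more than 50% in primary screen plus both repeat runs; inactive means the rest.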

What was measured:
[1] = test system: TRPC4 beta (transient receptor potential cation channel C4), mouse; test: TRPC4 cation channel opening, retest – cell-based, Fluo4 calcium, HEK293 TRPC4beta/mu-opioid, duplicates, 10 µM, confirmation (AID 2426); details: Fluo4 calcium fluorescence, at 10 µM; hits give high values
[2] = test system: transient receptor potential cation channel C4 beta (TRPC4), mouse; test: TRPC4 cation channel opening, second retest – cell-based, second round, Fluo4, HEK293 TRPC4beta/mu-opioid, 1 µM, confirmation (AID 2461;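 active means primary screen active and over 50% activation in each of two duplicate runs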); details: Fluo4 calcium fluorescence, at 1 µM; hits give high values
[3] = test system: TRPC4 (transient receptor potential cation channel C4 beta), mouse; test: potentiation of DAMGO EC20 TRPC4 response – cell-based, second round, Fluo-4, HEK293 TRPC4beta/mu-opioid, 1 µM, confirmation (AID 2554;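 active means primary screen hit whose fluorescence ratio, in both repeats, exceeds the weak agonist control mean by 3 SD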); details: DAMGO EC20, Fluo-4 calcium flux, at 1 µM; hits give high values
[4] = test system: TRPC4 beta (transient receptor potential cation channel C4), mouse; test: potentiation of DAMGO EC20 TRPC4 response – cell-based, Fluo-4, HEK293 TRPC4beta/mu-opioid, confirmation (AID 2555;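 active means primary screen hit whose calcium fluorescence ratio, in both repeats, exceeds the weak agonist control mean by 3 SD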); details: DAMGO EC20, Fluo-4 calcium flux, at 10 µM; hits give high values
[5] = target: Short transient receptor potential channel 4 (Mus musculus) (UniProt Q9QUQ5); test: blockers of DAMGO-evoked TRPC4 calcium flux – cell-based, Fluo4, HEK293 TRPC4beta/mu-opioid, confirmation (AID 2636;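 active means calcium signal cut by more than 3 SD below the full-agonist control yet still positive, in both repeats and the earlier primary screen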); details: at 10 µM; hits give high values
Sequence of Short transient receptor potential channel 4 (Mus musculus) (Q9QUQ5 whole entry, looked up): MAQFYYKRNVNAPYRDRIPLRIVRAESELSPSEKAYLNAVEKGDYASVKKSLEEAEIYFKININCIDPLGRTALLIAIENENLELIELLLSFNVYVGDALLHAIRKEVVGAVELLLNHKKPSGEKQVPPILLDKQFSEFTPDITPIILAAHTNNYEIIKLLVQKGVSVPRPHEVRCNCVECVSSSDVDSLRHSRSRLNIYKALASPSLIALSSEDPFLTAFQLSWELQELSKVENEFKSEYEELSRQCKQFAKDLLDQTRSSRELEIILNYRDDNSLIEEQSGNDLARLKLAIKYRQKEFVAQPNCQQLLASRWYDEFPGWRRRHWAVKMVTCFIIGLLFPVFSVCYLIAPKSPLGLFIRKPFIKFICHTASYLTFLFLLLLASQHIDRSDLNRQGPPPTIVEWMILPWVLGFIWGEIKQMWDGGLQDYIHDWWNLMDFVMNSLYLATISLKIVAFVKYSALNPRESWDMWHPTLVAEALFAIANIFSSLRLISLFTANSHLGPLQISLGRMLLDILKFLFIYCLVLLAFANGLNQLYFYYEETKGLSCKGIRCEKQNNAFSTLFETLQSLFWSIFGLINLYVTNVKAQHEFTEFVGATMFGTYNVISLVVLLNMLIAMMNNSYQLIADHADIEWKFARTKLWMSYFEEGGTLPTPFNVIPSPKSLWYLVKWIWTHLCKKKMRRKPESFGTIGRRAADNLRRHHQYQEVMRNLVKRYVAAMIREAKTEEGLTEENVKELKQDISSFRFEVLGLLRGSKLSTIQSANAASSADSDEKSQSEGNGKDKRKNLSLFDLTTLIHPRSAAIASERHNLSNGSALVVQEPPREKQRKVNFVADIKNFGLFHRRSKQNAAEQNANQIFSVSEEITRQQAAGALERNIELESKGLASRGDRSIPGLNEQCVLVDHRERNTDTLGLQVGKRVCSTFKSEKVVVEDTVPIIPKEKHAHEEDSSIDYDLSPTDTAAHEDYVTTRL

[6] = target: Short transient receptor potential channel 4 (Mus musculus) (UniProt Q9QUQ5); test: blockers of DAMGO-evoked TRPC4 calcium flux – cell-based, second round, Fluo4, HEK293 TRPC4beta/mu-opioid, 1 µM, confirmation (AID 2637;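 active means calcium signal ratio cut to more than 3 SD under the fully stimulated control mean yet still positive, in both repeats and the primary screen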;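 on inhibition: percent of integrated ratio relative to wells lacking test compound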); details: at 1 µM; hits give high values
[7] = target: Short transient receptor potential channel 4 (Mus musculus) (UniProt Q9QUQ5); test: calcium entry via TRPC4 opening agents – cell-based, HEK293 TRPC4/mu-opioid, Fluo-4 calcium, dose response (AID 434937;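 active means primary screen activator hit with a dose response curve and TRPC4 channel activation at any tested dose; inactive means no activation, no dose response, or not a primary hit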)
[8] = target: Short transient receptor potential channel 4 (Mus musculus) (UniProt Q9QUQ5); test: potentiation of DAMGO-evoked TRPC4 calcium signal – cell-based, HEK293 TRPC4/mu-opioid, Fluo-4 calcium, EC20 DAMGO, dose response (AID 434941;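 active means earlier screen potentiator hit that boosts the TRPC4 ion channel at some dose, with a dose response; inactive means no potentiation, no dose response, or not a prior hit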;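 further: calcium entry triggered by an EC20 dose of DAMGO at the co-expressed mu-opioid receptor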)
[9] = target: Short transient receptor potential channel 6 (Mus musculus) (UniProt Q61143); test: TRPC6 blockade by TRPC4 inhibitor hits – cell-based, HEK293, membrane potential dye, duplicate, selectivity assay for TRPC4 inhibitor project, confirmation (AID 434948;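 active means active in primary screen and both duplicates, each dropping signal beyond three positive-control SD with fluorescence still positive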); details: HEK293 TRPC6, membrane potential dye fluorescence, at 10 µM, stimulated with maximal-effect acetylcholine; hits give high values
Sequence of Short transient receptor potential channel 6 (Mus musculus) (Q61143 whole entry, looked up): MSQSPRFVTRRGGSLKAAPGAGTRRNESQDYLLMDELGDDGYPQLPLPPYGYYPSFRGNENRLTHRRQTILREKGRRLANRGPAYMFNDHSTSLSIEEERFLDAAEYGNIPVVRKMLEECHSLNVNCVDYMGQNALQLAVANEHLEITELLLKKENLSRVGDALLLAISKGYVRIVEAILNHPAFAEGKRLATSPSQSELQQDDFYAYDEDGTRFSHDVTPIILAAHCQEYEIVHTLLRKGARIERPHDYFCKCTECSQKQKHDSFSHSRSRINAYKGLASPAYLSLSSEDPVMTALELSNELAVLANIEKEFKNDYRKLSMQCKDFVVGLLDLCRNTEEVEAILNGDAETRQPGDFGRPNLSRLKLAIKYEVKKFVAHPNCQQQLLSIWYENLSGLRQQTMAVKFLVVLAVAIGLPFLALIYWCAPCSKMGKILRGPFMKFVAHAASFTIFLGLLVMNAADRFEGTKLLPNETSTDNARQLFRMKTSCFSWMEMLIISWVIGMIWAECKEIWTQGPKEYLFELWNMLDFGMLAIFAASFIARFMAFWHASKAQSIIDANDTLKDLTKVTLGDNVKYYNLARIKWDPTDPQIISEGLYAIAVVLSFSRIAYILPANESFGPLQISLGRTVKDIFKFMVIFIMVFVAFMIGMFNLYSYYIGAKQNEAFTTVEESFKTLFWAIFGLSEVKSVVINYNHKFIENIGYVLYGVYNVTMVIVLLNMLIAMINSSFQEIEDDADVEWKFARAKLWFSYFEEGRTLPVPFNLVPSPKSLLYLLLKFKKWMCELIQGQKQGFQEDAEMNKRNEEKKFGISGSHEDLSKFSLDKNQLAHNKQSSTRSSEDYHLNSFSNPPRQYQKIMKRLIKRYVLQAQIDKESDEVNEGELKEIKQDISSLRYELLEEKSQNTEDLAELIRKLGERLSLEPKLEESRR

[10] = target: Short transient receptor potential channel 6 (Mus musculus) (UniProt Q61143); test: TRPC6 opening by TRPC4 activator hits – cell-based, HEK293, membrane potential dye, duplicate, selectivity assay for TRPC4 activator project, confirmation (AID 434950;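 active means membrane potential signal rise above negative control mean plus 3 SD in both duplicates, also active in the earlier TRPC4 screen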); details: HEK293 TRPC6, membrane potential fluorescence, at 10 µM; activation: hits give high values; outcome: activation
[11] = target: Short transient receptor potential channel 6 (Mus musculus) (UniProt Q61143); test: positive modulators of mouse TRPC6 channel – HEK293 cells, membrane potential dye, duplicate, selectivity assay for TRPC4 potentiator project, confirmation (AID 434952;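 active means compound raising the membrane signal above positive-control mean plus 3 SD in both repeats, and a primary screen hit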); details: HEK293 TRPC6, membrane potential dye fluorescence, at 10 µM, maximal acetylcholine added after compound; hits give high values
[12] = target: Short transient receptor potential channel 4 (Mus musculus) (UniProt Q9QUQ5); test: calcium flux activators in TRPC4/5HT1a cells, counter-screen for TRPC4 activator project, cell-based, second counter screen, HEK293 TRPC4/5HT1a, Fluo-4 (AID 434977;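 active means calcium signal rise above buffer-control mean plus 5 SD in both duplicates, and also a hit in the primary screen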); details: Fluo-4 calcium flux, at 10 µM; hits give high values
[13] = serotonin-gated TRPC4 signal block – cell-based, second counter screen, HEK293 TRPC4/5HT1a, Fluo-4, counter-screen for TRPC4 inhibitor project, confirmation (AID 434978;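 active means primary screen active whose calcium signal fell more than 3 SD beyond the full-serotonin control mean in both duplicate plates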;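 on outcome: serotonin given first at submaximal then at maximal dose after compound preincubation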); details: Fluo-4 calcium flux, at 10 µM, serotonin added to trigger calcium flux; hits give high values
[14] = test system: TRPC4 (mouse), co-expressed with 5HT1a in HEK293; test: enhancement of serotonin-evoked TRPC4 response – cell-based, second counter screen, HEK293 TRPC4/5HT1a, Fluo-4, counter-screen for TRPC4 potentiator project, confirmation (AID 434979;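 active means signal rise over 3 SD above mean of control wells given weak agonist, in both repeats and first screen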); details: Fluo-4 calcium flux, at 10 µM, serotonin added at its EC20 dose; hits give high values
[15] = nonspecific calcium rise without TRPC4 – cell-based, HEK293 mu-opioid receptor line, counter-screen for TRPC4 activator project, confirmation (AID 449723;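 active means hit in primary screen, with calcium signal over 5 SD above buffer well mean in both duplicates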;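 further: counter screen cells carry the mu-opioid receptor alone and lack TRPC4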); details: HEK293 mu-opioid cells, Fluo-4 calcium fluorescence, at 10 µM; hits give high values
[16] = nonspecific potentiation of DAMGO calcium response – cell-based, HEK293 mu-opioid receptor line, counter-screen for TRPC4 allosteric potentiator project, confirmation (AID 449724;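 active means calcium signal rise more than 3 SD above the low-dose agonist control mean, in both duplicate plates and the primary screen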); details: HEK293 mu-opioid receptor cells, Fluo-4 calcium flux, at 10 µM, compound added before EC20 DAMGO stimulus; hits give high values

SMILES | outcome [1] | outcome [2] | outcome [3] | outcome [4] | inhibition [5] | outcome [6] | outcome [7] | outcome [8] | outcome [9] | outcome [10] | outcome [11] | outcome [12] | outcome [13] | outcome [14] | outcome [15] | outcome [16] | inhibition [6] | inhibition [13] | outcome [5] | inhibition [9]
COc1ccc(C2CC(c3ccccc3)Nc3nc(NC(=O)c4cccs4)nn32)cc1 (centres undefined) | inactive | inactive | inactive | inactive | 95% (active) | inactive | inactive | inactive | inactive | inactive | inactive | inactive | inactive | inactive | inactive | inactive | – | – | – | –
Cn1cc(CN2CCCCC2CO)c(-c2ccc(Oc3ccccc3)cc2)n1 (centres undefined) | inactive | inactive | inactive | inactive | 86% (active) | – | inactive | inactive | inactive | inactive | inactive | inactive | – | inactive | inactive | inactive | 41% (active) | 39.6% (active) | – | –
CC(C)=CCCC(C)CN1CCC(n2nccc2NC(=O)C2CCCC2)CC1 (centres undefined) | inactive | inactive | inactive | inactive | 99% (active) | – | inactive | inactive | inactive | inactive | inactive | inactive | – | inactive | inactive | inactive | 63% (active) | 38% (active) | – | –
O=C(Cc1ccccc1)Nc1ccccc1Sc1ccccc1 | inactive | inactive | inactive | inactive | 86% (active) | inactive | inactive | inactive | inactive | inactive | inactive | inactive | – | inactive | inactive | inactive | – | 40.9% (active) | – | –
Cn1c(-c2ccc(F)cc2)cnc1NCc1ccc(F)cc1 | inactive | inactive | inactive | inactive | 90% (active) | – | inactive | inactive | inactive | inactive | inactive | inactive | – | inactive | inactive | inactive | 68% (active) | 22.5% (active) | – | –
Cc1onc(-c2c(F)cccc2Cl)c1C(=O)N(C)CC(=O)Nc1cccc(F)c1 | inactive | inactive | inactive | inactive | 84% (active) | inactive | inactive | inactive | inactive | inactive | inactive | inactive | inactive | inactive | inactive | inactive | – | – | – | –
Cc1ccc(S(=O)(=O)Nc2cccc(C(=O)NCC(c3ccco3)N3CCCCC3)c2)cc1F (centres undefined) | inactive | inactive | inactive | inactive | 100% (active) | – | inactive | inactive | inactive | inactive | inactive | inactive | inactive | inactive | inactive | inactive | 39% (active) | – | – | –
Cc1ccc(Nc2cc(C)nc3ccc(C)cc23)cc1 | inactive | inactive | inactive | inactive | – | inactive | inactive | inactive | – | inactive | inactive | inactive | – | inactive | inactive | inactive | – | 25.7% (active) | inactive | 35% (active)
Nc1c2c(nc3ccccc13)CCC2 | inactive | inactive | inactive | inactive | 97% (active) | – | inactive | inactive | – | inactive | inactive | inactive | – | inactive | inactive | inactive | 44% (active) | 29.6% (active) | – | 16.5% (active)
CC(=O)Nc1ccc(S(=O)(=O)NC2=C(N3CCN(Cc4ccccc4)CC3)C(=O)c3ccccc3C2=O)cc1 | inactive | inactive | inactive | inactive | 72% (active) | – | inactive | inactive | – | inactive | inactive | inactive | inactive | inactive | inactive | inactive | 40% (active) | – | – | 30% (active)
O=S(=O)(c1ccccc1)N1CCN(C/C=C/c2ccccc2)CC1 | inactive | inactive | inactive | inactive | 93% (active) | inactive | inactive | inactive | inactive | inactive | inactive | inactive | inactive | inactive | inactive | inactive | – | – | – | –
O=C(c1cccc(C(=O)N2CCN(c3ccccc3)CC2)c1)N1CCN(c2ccccc2)CC1 | inactive | inactive | inactive | inactive | 92% (active) | – | inactive | inactive | inactive | inactive | inactive | inactive | – | inactive | inactive | inactive | 46% (active) | 26.9% (active) | – | –
Cc1ccc(N2CCN(C(=O)c3ccccc3F)CC2)c(C)c1 | inactive | inactive | inactive | inactive | 84% (active) | – | inactive | inactive | inactive | inactive | inactive | inactive | – | inactive | inactive | inactive | 41% (active) | 26.6% (active) | – | –
c1ccc(CNc2c3ccccc3nc3ccccc23)cc1 | inactive | inactive | inactive | inactive | 95% (active) | – | inactive | inactive | – | inactive | inactive | inactive | – | inactive | inactive | inactive | 60% (active) | 23.7% (active) | – | 38% (active)
